Measurements reported in PubChem BioAssay (EPA / NIEHS).
Several values for one entry are separate records, joined by “and”; a condition that tells them apart may be missing. Equal entries are not always repeated. Where a structure was tested more than once in an assay, its records may differ in their call. Activity calls are given as the source filed them. Rule for the calls: active = hit-call score of the fitted dose curve at least 0.9, where 1 is the maximum; inactive = score below 0.9.

Assay: ATG_Oct_MLP_CIS: Attagene CIS-FACTORIAL HepG2 Assay for human Octamer-Binding Transcription Factor (Oct) (AID 2282993)
Conditions: HepG2 Attagene cis-factorial Oct reporter, mRNA; actives raise or lower the signal
How it was run: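 Read-out: reporter mRNA via RT-PCR plus capillary electrophoresis of 6-FAM-labelled fragments. Transiently transfected HepG2, 24 h exposure, endogenous TF activity on cis elements. Gain or loss of signal fitted relative to DMSO.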
For N#CN=C(N)N, the outcome was “inactive”.
With CCc1ccccc1C the outcome was “inactive”.
For CCNc1nc(NC(C)(C)C)nc(SC)n1, the outcome was “inactive”.
In the case of CC(C)(C)CC(C)(C)c1ccc(O)cc1, the outcome is reported as “inactive”.
In the case of CC(=O)[O][Hg][c]1ccccc1, the AC50 is reported as 2.5 µM (active).
In the case of C=C(C)C#N, the outcome is reported as “inactive”.
In the case of Fc1ccc(C2(Cn3cncn3)OC2c2ccccc2Cl)cc1 (configuration not stated), the outcome is reported as “inactive”.
In the case of O=C(O)C(F)(F)C(F)(F)C(F)(F)C(F)(F)C(F)(F)C(F)(F)F, the outcome is reported as “inactive”.
In the case of CCC(C)(C)c1ccc(O)c(C(C)(C)CC)c1, the outcome is reported as “inactive”.
In the case of CN(C)N=O, the outcome is reported as “inactive”.
For CC1(C)CCC(Cc2ccc(Cl)cc2)C1(O)Cn1cncn1 (configuration not stated), the outcome was “inactive”.
For O=C1CCCN1, the outcome was “inactive”.
With CCCCP(CCCC)CCCC the outcome was “inactive”.
In the case of COS(=O)(=O)c1ccc(C)cc1, the outcome is reported as “inactive”.
For Clc1ccc(C2(Cn3cncn3)CC(Br)CO2)c(Cl)c1 (configuration not stated), the outcome was “inactive”.
With CC(=O)OC(c1ccccc1)C(Cl)(Cl)Cl (configuration not stated) the outcome was “inactive”.
In the case of CC(=[OH+])/C=C(/C)[O-].CC(=[OH+])/C=C(/C)[O-].CC(=[OH+])/C=C(/C)[O-].[Fe], the outcome is reported as “inactive”.
In the case of CC(C)(c1ccccc1)c1ccc(O)c(C(C)(C)c2ccccc2)c1, the AC50 is reported as 1.76 µM (active).
In the case of c1cc[c]([Hg][c]2ccccc2)cc1, the AC50 is reported as 19 µM (active).
In the case of O=C(Cl)c1ccc(Cl)cc1, the outcome is reported as “inactive”.
With C[C@@H]1C[C@@H]([C@H](O)CC2CC(=O)NC(=O)C2)C(=O)[C@@H](C)C1 the AC50 was 24.1 µM (active) and 25.4 µM (active) and the outcome was “inactive”.
With O=C1C2(Cl)C3(Cl)C4(Cl)C(Cl)(Cl)C5(Cl)C3(Cl)C1(Cl)C5(Cl)C24Cl (configuration not stated) the AC50 was 16.7 µM (active) and the outcome was “inactive”.
With Cl/C=C\C[N+]12CN3CN(CN(C3)C1)C2 the outcome was “inactive”.
For ClCc1cccnc1, the AC50 was 50.9 µM (active).
With ClC1(Cl)C2(Cl)C3(Cl)C4(Cl)C(Cl)(Cl)C5(Cl)C3(Cl)C1(Cl)C5(Cl)C24Cl (configuration not stated) the outcome was “inactive”.
For ClC1=C(Cl)[C@]2(Cl)[C@@H]3[C@@H](Cl)[C@@H](Cl)C[C@@H]3[C@@]1(Cl)C2(Cl)Cl, the outcome was “inactive”.
With CN(C)P(=O)(N(C)C)N(C)C the outcome was “inactive”.
For O=C(O)C(F)(F)C(F)(F)C(F)(F)C(F)(F)C(F)(F)C(F)(F)C(F)(F)C(F)(F)C(F)(F)C(F)(F)F, the AC50 was 25 µM (active) and the outcome was “inactive”.
In the case of CC(C)c1ccc(CO)cc1, the outcome is reported as “inactive”.
In the case of CCC(C)c1cccc(C(C)CC)c1O (configuration not stated), the outcome is reported as “inactive”.
For COC[C@H](C)N(C(=O)CCl)c1c(C)csc1C, the outcome was “inactive”.
In the case of Oc1cccc2cccnc12, the AC50 is reported as 167 µM (active) and the outcome is reported as “inactive”.
With CC(C)C1CCC(Cc2ccc(Cl)cc2)C1(O)Cn1cncn1 (configuration not stated) the outcome was “inactive”.
